Data taken from PubChem BioAssay (NCI).
Several values for one entry are separate records, joined by “and”; a condition that tells them apart may be missing. Equal entries are not always repeated. The panel holds about 83,000 compounds, 20% with a hit somewhere; the sample as a whole holds those more often.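 Each cell line was grown in a 96-well plate and treated with one concentration of compound for 48 hours. Values below 10 were considered active.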 Unmarked numbers belong to inactive results. Activity calls are given as the source filed them.

Each molecule was assayed on HL-60(TB) leukemia (assay: NCI-60 one-dose screen, 48 h (100 = growth as untreated, 0 = no growth, -100 = all killed)). Details: 10 µM unless noted.
COCCNC(C(=O)c1ccccc1)c1ccccc1 (centres undefined) showed a growth of 103%. For CC(C)(C)C1=CC(=O)C(C(C)(C)C)=CC1=O, the growth was 92.5% and 106%. CN(C)c1ccc(/C=C/C(=O)c2ccc(-n3cc(CN4CCN(c5cc6c(cc5F)c(=O)c(C(=O)O)cn6C5CC5)CC4)nn3)cc2)cc1 gave a growth of 84.6%. With COc1ccc(S(=O)(=O)c2ccc(F)cc2)cc1 the growth was 105%. In the case of COc1ccc2c(c1)nnn1c3ncccc3c(N=O)c21, the growth is reported as -39.8% (active). For COc1ccc(Cn2cc(Cn3c(=O)c(-c4nc5ccccc5[nH]4)cc4ccccc43)nn2)c(OC)c1OC, the growth was 7.75% (active). In the case of O=C1Nc2ccccc2/C1=C\c1nc(C2CCN(S(=O)(=O)c3ccc(F)cc3)CC2)n2ccccc12, the growth is reported as 92.3%. CN(C)c1ccc(/C=C/c2ccnc3ccccc23)cc1N gave a growth of 43.5%. For CN1CNC(=O)NC1, the growth was 85.5% and 102%. Cn1cc(C(=O)c2nc(-c3c[nH]c4ccccc34)no2)c2cc(F)ccc21 was tested, and the growth was -6.73% (active). For COc1cc(-c2nc(SCC(C)C)nc(Nc3cccc4ccccc34)c2C#N)cc(OC)c1OC, the growth was 79.1%. COc1ccc2c(c1)[nH]c(=O)c1c3cc(OC)c(OC)cc3cn21 was tested, and the growth was -18.9% (active). In the case of C/C(=N\NC(=O)c1ccncc1)c1ccccc1O, the growth is reported as 5.87% (active) and 2.85% (active). CCOC(=O)C(C#N)Cc1ccccc1 (centres undefined) was tested, and the growth was 104%. With O=[N+]([O-])C1C(c2ccccc2)C12c1ccccc1-c1ccccc12 (centres undefined) the growth was -30.6% (active). Cc1nc2c(=O)[nH]c(=S)[nH]c2[nH]c1=O was tested, and the growth was 75.3% and 96.3%. With O=c1[nH]nnc2cc(Cl)ccc12 the growth was 108% and 100%. Molecule N#C/C(=C\c1ccc[nH]1)c1cc2ccccc2[nH]1 has a growth of 64.8%. For Clc1ccc(CNc2c3ccccc3nc3ccccc23)cc1, the growth was 44.7%. With C[C@@H](c1ccc2c(c1)[nH]c1ccc(Cl)cc12)c1nc2ccccc2[nH]1 the growth was 91.3%. In the case of CC1(C)CC[C@]2(c3nnc(-c4ccncc4)o3)CC[C@H]3C(=CC[C@H]4[C@@]3(C)CC[C@H]3C(C)(C)C(=O)CC[C@]43C)[C@@H]2C1, the growth is reported as 3% (active). With C#Cc1c2c(c(OC)c3c1OCO3)[C@H]([C@H]1OC(=O)c3c1ccc(OC)c3OC)N(C)CC2 the growth was 72.5%. COc1cc2cc(Oc3ccc(NC(=O)Nc4cccc(C(F)(F)F)c4)cc3)c(C)nc2cc1OCCN1CCOCC1 gave a growth of 66.9%. In the case of COc1ccc(OC)c(/C=C2\Oc3cc(OCCN4CCC(Cc5ccccc5)CC4)ccc3C2=O)c1, the growth is reported as 98.2%. CCOC(=O)c1cc(-c2ccc([N+](=O)[O-])cc2)n(-c2ccc(C(=O)O)c(O)c2)c1C gave a growth of 31%. CCCC(C)OCC(=O)O (centres undefined) gave a growth of 88.8%. Work on OB(O)c1ccccc1 yielded a growth of 98.1%. CC(=O)Nc1nc(C)c(C(=O)NNS(=O)(=O)c2ccccc2)s1 gave a growth of 174%. For O=C(Nc1ccc(Cl)cc1)Nc1ccccc1CNc1nc(Nc2ccc(OCCN3CCCC3)cc2)ncc1Cl, the growth was -45.1% (active). COc1cc(CSc2nc3ccc(Cl)cc3c(=O)n2Cc2ccccc2)cc(OC)c1OC gave a growth of 14.7%. With O=c1c(-c2nc3ccccc3[nH]2)cc2ccccc2n1Cc1cn(Cc2ccc(F)cc2)nn1 the growth was 0.035% (active). COc1ccccc1-n1cnc(N)c1C(=O)c1cc(OC)c(OC)c(OC)c1 showed a growth of 10.9%. Work on Cc1cc(N2CCOCC2)nc(N2CCOCC2)n1 yielded a growth of 97.9%. O=C1CCC(=O)N1CC1CC2CCC1C2 (centres undefined) was tested, and the growth was 128% and 97.8%. For O=C1OCC2=C1C(c1cccc(Cl)c1)c1cc3c(cc1N2CCO)OCCO3 (centres undefined), the growth was -20% (active). With O=S(=O)(Nc1ccc(-c2nc(-c3cccc(OCCN4CCOCC4)c3)c(-c3ccnc(Br)c3)[nH]2)cc1)c1ccccc1 the growth was -2.01% (active). In the case of O=C1/C(=C/c2ccc(Cl)c(Cl)c2)CN(C(=O)C(Cl)Cl)C/C1=C\c1ccc(Cl)c(Cl)c1, the growth is reported as -15.2% (active). With COc1cc2cc(Oc3ccc(NC(=O)Nc4cc(C(F)(F)F)cc(C(F)(F)F)c4)cc3)c(C)nc2cc1OCCN1CCOCC1 the growth was 1.68% (active). Clc1ccc(-n2cnc3c(Cl)ncnc32)cc1Cl showed a growth of 45.7%.
